Source: PubChem BioAssay
PLAP act – PLAP enzyme activators, biochemical, luminescence, HTS | hit rate 1.2% among 96,000 | activation fold at 20 µM | AID 696, 2007 | Alkaline phosphatase, placental type (Homo sapiens), P05187 | purified PLAP enzyme, luminescent substrate read-out; active compounds read high; in the data active means activation fold above about 2
HePTP inh – inhibitors of human HePTP phosphatase, primary screen, biochemical, absorbance, leukemia target; hit rate 0.64% among 110,000; inhibition, % at 20 µM; AID 521, 2006; recombinant HePTP phosphatase activity, OD absorbance; Tyrosine-protein phosphatase non-receptor type 7 (Homo sapiens), P35236; in the data active means inhibition above about 50%;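 further: plate controls were vehicle for no effect and reference inhibitor for full effect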
Target sequence (P35236 whole entry, looked up): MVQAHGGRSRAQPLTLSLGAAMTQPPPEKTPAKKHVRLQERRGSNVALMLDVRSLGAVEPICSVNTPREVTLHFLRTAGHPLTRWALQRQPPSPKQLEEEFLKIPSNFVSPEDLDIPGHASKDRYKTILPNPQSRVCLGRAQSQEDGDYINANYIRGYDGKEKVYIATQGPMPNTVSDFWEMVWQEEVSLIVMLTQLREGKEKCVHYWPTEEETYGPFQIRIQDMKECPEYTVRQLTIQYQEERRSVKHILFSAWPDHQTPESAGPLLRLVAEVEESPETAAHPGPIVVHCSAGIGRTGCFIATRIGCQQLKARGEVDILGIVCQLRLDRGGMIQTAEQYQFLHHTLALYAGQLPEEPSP
CD11b adhes enh – enhancers of CD11b/CD18 adhesion to fibrinogen, primary screen, K562 cells, luminescence; Integrin beta-2 (Homo sapiens) + Integrin alpha-M (Homo sapiens), P05107+P11215; ATPlite luminescence; activation, % at 10 µM; hit rate 0.07% among 93,000; AID 1499, 2009;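 active means 10 µM primary screen giving 50% or more activity, confirmed by 40% or more on retest at that dose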
CD11b adhes inh – inhibitors of CD11b/CD18 adhesion to fibrinogen, primary screen, K562 cells, luminescence. ATPlite luminescence; Mn2+ added to activate the integrin. inhibition, % at 10 µM. hit rate 0.54% among 93,000;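 active means primary inhibition of 50% or more at 10 µM, then 40% or more on retest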
Numbers without * were called inactive; x = no result shown; ! = a repeat was not active. In the library only some 1.5% were active in any assay of this set; here they are far more common.

SMILES	PLAP act	HePTP inh	CD11b adhes enh	CD11b adhes inh
O=C(Nc1ccccc1)c1ccc(N2CCN(c3ccccn3)CC2)c(S(=O)(=O)N2CCOCC2)c1	2.1*	x	-2	-17
COc1cc(/C=C2\C(=O)NC(=S)N(c3ccccc3)C2=O)cc([N+](=O)[O-])c1O	x	59*	x	x
COc1ccc(NC2=C(Cl)C(=O)N(c3cccc(Cl)c3)C2=O)c(OC)c1	x	5	x	x
O=C(O)CCCCCN1C(=O)/C(=C2/C(=O)N(CC(=O)O)c3ccccc32)SC1=S	x	6	x	x
O=C(/C=C/c1cccc([N+](=O)[O-])c1)Nc1ccc(F)cc1	x	-4	x	x
COc1ccc(/C=C/C(C)=C/C=C/C(C)=O)cc1	x	6	x	x
CN(C(=O)CN1CCC(NC(=O)C2CCCCC2)CC1)C1CCCCC1	2*	1	5	-16
O=C(NCc1ccco1)c1ccccc1NS(=O)(=O)c1ccc(Cl)s1	2.1*	x	-8	98*
Cc1ccccc1NC(=S)NNC(=O)c1ccoc1C	2.1*	x	-4	-2
Cc1sccc1C1C(C#N)=C(N)SC(N)=C1C#N	1.2	2	-2	0
CCOc1ccc(NC(=S)NC(NC(=O)CC(C)C)C(Cl)(Cl)Cl)cc1 (centres undefined)	x	0	x	x
CC(C)n1c(N2CCN(C(=O)c3cccs3)CC2)nc2ccccc21	1.7	0	-2	-21
COc1cccc(-n2cnnn2)c1	0.9	x	2	0
N#CC(C#N)=NNc1ccc(O)c(C(=O)O)c1	x	69*	x	x
Cc1ccc2cccc(NC(=O)C(F)(F)F)c2n1	1.2	3	-7	-3
COc1ccc(S(=O)(=O)Nc2cc3c(C(C)=O)c(C)oc3c3ccccc23)cc1	2*	-3	-5	20
COC(=O)c1sc(S(=O)(=O)Nc2ccc3cn[nH]c3c2)c(C(=O)OC)c1C	1.2	-2	6	-33
CCOc1cccc(C(=O)Nc2sc(C)cc2C(=O)OC)c1	x	-3	x	x
O=S(=O)(Nc1nc2ccccc2nc1Nc1ccc2c(c1)OCCO2)c1cccs1	1.5	2	-3	90*
O=C(O)c1ccc(Cl)c(-c2ccc(C=C3C(=O)c4ccccc4C3=O)o2)c1	x	104*	x	x
Cc1cc(Cl)ccc1NC(=O)c1ccc(N(Cc2ccccc2)S(C)(=O)=O)cc1	x	8	x	x
Cc1cccc(N2CCN(Cc3oc(CO)cc(=O)c3O)CC2)c1C	2.2*	x	-2	1
CC(=O)c1sc(NC(=O)C2(F)C(F)(F)C(F)(F)C(F)(F)C(F)(F)C2(F)F)nc1C	1.2	0	-10	102*
Cn1c(SCc2nc3ccccc3[nH]2)nnc1-c1cccs1	1.6	13	-5	-9
COc1cc(Cc2nc3ccc(S(=O)(=O)N4CCOCC4)cc3[nH]2)cc(OC)c1OC	1.6	x	4	4
SMILES	PLAP act	HePTP inh	CD11b adhes enh	CD11b adhes inh
Cc1[nH]n(-c2ccccc2)c(=O)c1C(c1ccccc1C(F)(F)F)c1c(C)[nH]n(-c2ccccc2)c1=O	x	-8	x	x
CCOC(=O)c1ccc(N2NC(=O)/C(=C/c3ccc4c(c3)OCO4)C2=O)cc1	x	100*	x	x
O=C(CCC1CCCC1)c1c(O)c2ccccc2oc1=O	0.9	5	-9	88*
O=c1[nH]cnc2scc(-c3ccc(-c4ccccc4)cc3)c12	0.8	-11	-5	-28
CCN(CCO)c1nc(SC)nc2c1sc1nc(-c3ccco3)c3c(c12)CCC3	1.6	x	117*	1
Cn1c(Cc2cccs2)nnc1SCc1nc2ccccc2[nH]1	2*	-7	-1	5
CCOC(=O)c1c(NC(=O)c2ccncc2)sc(C(C)=O)c1C	x	105*	x	x
O=C(NNC(=S)NC(=O)c1ccccc1[N+](=O)[O-])c1ccccc1[N+](=O)[O-]	2.5*	x	-2	4
COc1ccc(Cl)cc1N(CC(=O)N1CCN(c2ccccc2)CC1)S(=O)(=O)c1ccccc1	x	-10	x	x
Cc1ccccc1NC(=S)NNc1ncc(C(F)(F)F)cc1Cl	1.6	x	0	17
Cc1cc(Nc2cccc(C(F)(F)F)c2)n2nc(C)nc2n1	0.9	10	0	-1
O=C(O)C(Cc1ccccc1)N1C(=O)/C(=C/c2ccc(Cl)cc2Cl)SC1=S (centres undefined)	x	-5	x	x
O=C(Nc1ccccc1C(=O)N1CCOCC1)c1ccco1	1.1	-2	-4	-10
COc1ccc(/C(N)=N/OC(=O)c2ccc(Cl)cc2)cc1	x	0	x	x
Cc1ccc(C)c(S(=O)(=O)Nc2ccccc2C(=O)Nc2ccccc2N2CCOCC2)c1	1.7	x	-4	50*
CCOC(=O)c1ccc2c(c1)C1C=CCC1C(C(=O)O)N2 (centres undefined)	1.3	x	116*	-24
O=C(CSc1nc2ccccc2s1)N/N=C/c1cccc2ccccc12	x	-16	x	x
CC(C)(C)/C(O)=C(/C#N)c1nc2ccccc2[nH]1	1.4	8	1	-22
COc1ccccc1NC(=O)CC1S/C(=N\N=C(/C)c2ccc([N+](=O)[O-])cc2)NC1=O (centres undefined)	x	9	x	x
COc1ccc(OC)c(S(=O)(=O)N2CCC(C(=O)Nc3cccc(C)c3)CC2)c1	2.2*	x	-2	6
O=C(NCc1ccco1)c1sc(=S)n2c1[nH]c(=O)c1ccccc12	1.3	20	-10	96*
O=C(NC(=S)NC1CCSC1=O)c1ccco1 (centres undefined)	x	103*	x	x
COc1ccc(C(=O)O)cc1S(=O)(=O)N1CCC(C)CC1	x	13	x	x
Cc1[nH][nH]c(=O)c1C(c1ccc(-c2ccc(Cl)c(Cl)c2)o1)c1c(C)[nH][nH]c1=O	2.9*	x	-2	-12
Cc1c(-c2cccc(Cl)c2)nc2ccccc2c1C(=O)O	x	105*	x	x
SMILES	PLAP act	HePTP inh	CD11b adhes enh	CD11b adhes inh
COc1cccc(CN2CCN(S(=O)(=O)c3ccc(Cl)cc3)CC2)c1	x	2	x	x
COc1ccc(C(=O)N/N=C/c2cc(OC)c(O)c([N+](=O)[O-])c2)cc1OC	x	-7	x	x
CCOc1ccc(/C=N/NC(=O)c2cc(-c3ccccc3)n[nH]2)cc1	x	4	x	x
Cc1cc(Br)c(-c2ccc(/C=C3/NC(=S)NC3=O)o2)cc1C	x	3	x	x
Cc1ccc(C2C(=O)c3ccccc3C2=O)c(C)c1C	x	3	x	x
CC1=C(C(=O)OCC(C)C)C(c2ccc(Br)cc2)NC(=O)N1 (centres undefined)	x	60*	x	x
Cc1nc2ncnn2c(N2CCN(c3cccc(C(F)(F)F)c3)CC2)c1C	2*	4	0	16
O=C1/C(=C/c2cc3c(cc2[N+](=O)[O-])OCO3)Sc2ccccc21	x	10	x	x
CC1CCN(C(=O)C2CCN(CCCc3ccccc3)CC2)CC1	2.2*	5	1	-12
O=C(Nc1ccc(-c2ccc(Cl)cc2)cc1)C1CC1	x	-22	x	x
O=C(NCCCc1ccccc1)C(F)(F)F	x	-4	x	x
CCCCCn1ccc(=N)cc1	0.8	10	-3	31
O=C(N/N=C/c1ccc2c(c1)OCO2)c1sc2cc(Cl)ccc2c1Cl	x	58*	x	x
O=C1NC(=O)N(c2ccccc2F)C(=O)/C1=C/c1ccc(I)o1	x	67*	x	x
O=C(/C=C\Nc1ccccn1)c1ccccc1	0.8	4	-4	17
